The source of these data is ChEMBL document CHEMBL4513216, “Probing the Open Global Health Chemical Diversity Library for Multistage-Active Starting Points for Next-Generation Antimalarials” (ACS Infect Dis, 2020).

Screen size: about 69,000 compounds; about 8,600 (12%) showed an effect of 50% or more. The list comes from a sample in which strong results are over-represented; it also holds similar structures and randomly drawn compounds.

For this test, the system named is Plasmodium berghei. The experiment in a line: Screen against P. berghei liver stage (PbLuc), transformed with Luciferase, at 10uM. The conditions noted are these: tested at 10 uM. It is filed as functional, HepG2.
As to `COc1ccc(C)cc1NC(=O)Cn1nc(C)c(C#N)c1N`, the INHIBITION was 16.8%. As for `CS(=O)(=O)N1CCC(Cc2cnc(Br)cn2)CC1`, the figure is 33.2%; as for `c1coc(-c2nc(CNC3CCCNC3)no2)c1` (stereo not drawn), -25.6%; as for `O=C(COC1CCCC1)N1C[C@@H]2CN(Cc3ccoc3)CCO[C@@H]2C1`, 29.8%.

As for `CCc1cnc(N2C[C@H](OCc3csc(C)n3)[C@H]3COC[C@H]32)nc1`, the INHIBITION is reported as 40.8%. As for `CSc1ccc(CN(CCO)C(=O)CCOc2ccccc2)cc1`, the figure is 15.7%; as for `CS(=O)(=O)c1cccc(C(=O)NCC2Cc3ccccc3O2)c1` (stereo not drawn), 9.06%; as for `c1cncc(-c2nnn3c2COCC(CNC2CCOCC2)C3)c1` (stereo not drawn), 33.4%. As for `CS(=O)(=O)N1CC[C@H]2[C@H](C[C@@H](Cn3cncn3)N2CC2CC2)C1`, the figure is -28.2%; as for `COCCCN1CC2(CCN(Cc3ncc[nH]3)CC2)CC1=O`, 28.7%; as for `O=C(c1cc(-c2cccs2)cs1)N1CCOCC1`, -132%. For the compound `COc1cccc(C2CN(CCc3ccncc3)CCO2)c1` (stereo not drawn), the INHIBITION is reported as 10.5%.

Turning to `CN1C(=O)C2(CCN(CC3CC3)CC2)c2ccccc21`, the INHIBITION is 30.7%.

Regarding `CC(=O)NCCNC(=O)NCc1ccc(-n2ccc(C(F)(F)F)n2)cc1`, the INHIBITION is listed as -12.1%. Consider `Cc1ccc(OCC(O)CNC(=O)C2(c3ccc(F)cc3)CC2)cc1` (stereo not drawn), for which the INHIBITION is recorded as -26.1%. With `O=C(CN1CCC(C(=O)c2cc(F)ccc2F)CC1)NC1CC1`, the INHIBITION was found to be 56.5%.

On to `CCN(CCO)C[C@@H]1CN(c2cc(C(F)(F)F)cc(C)n2)C[C@@H]1CO`, for which the INHIBITION came out at 12.9%.

For `Cc1cccc(CN2CCC3(CC(C(=O)NCC(C)C)=NO3)C2)c1` (stereo not drawn), the INHIBITION came to 76.2%.

In the case of `Cc1cnn(CCC(=O)N2CCN(c3nc(C)cs3)CC2)c1`, the INHIBITION stood at 62.8%. In the case of `CN1C(=O)CO[C@H](c2ccc(NC(=O)c3cccc(F)c3)cc2)[C@H]1CO`, the INHIBITION is listed as 38.1%. Take `CN(C)c1ccc(C(=O)N2CCCC2c2noc(C3CC3)n2)nn1` (stereo not drawn): the INHIBITION is reported as 3.263%.

As for `CN(Cc1ccc2c(c1)OCO2)C(=O)Cn1cccnc1=O`, the INHIBITION was 44.1%. As to `CNC(=O)C1CN(C(C)C)CCN1c1ncccn1` (stereo not drawn), the INHIBITION was 47.1%. The figure for `Cc1nc(C)n(CC2CCCN2c2ncnc3sccc23)n1` (stereo not drawn) is -3.81%; for `Cc1nc(CSCCC(=O)NCc2ccncc2)cs1` it is -4.94%; for `Cc1cc2n(n1)CC(CNCc1ccc(OCC3CC3)nc1)CN2` (stereo not drawn) it is 60.7%.

On to `Cc1oc(-c2nc(C#N)c(NC3CC3)o2)cc1S(=O)(=O)N1CCCC1`, for which the INHIBITION worked out at 25.8%. `Cc1cc(N2CCC3(CC2)C(C(=O)O)CC(=O)N3C)nc2ccccc12` (stereo not drawn): the INHIBITION was 9.56%. Consider `Cn1ccc(NC(=O)NC2CCCN(c3ccccc3Cl)C2=O)n1` (stereo not drawn), for which the INHIBITION was found to be 74%. Regarding `CN(Cc1nnc2ccccn12)C(=O)CCNC(=O)C(C)(C)C`, the INHIBITION came out at 8.77%. As for `Cc1ccc(-n2cc3[nH]c(=O)n(C(C)C)n3c2=O)cc1`, the INHIBITION came out at 0.266%. As for `Cn1cc(-c2nc(C3CCN(S(C)(=O)=O)CC3)cc3c2ncn3C)cn1`, the figure is 15.7%; as for `CS(=O)(=O)CCn1ccc(NC(=O)Cc2cccc(Cl)c2)n1`, 16.5%; as for `CSCCC(NC(N)=O)C(=O)NCc1cnn(-c2ccccc2)c1` (stereo not drawn), 29.8%. Take `CCC(CO)N(CC=C(C)C)Cc1ccsc1` (stereo not drawn): the INHIBITION was 55%. The figure for `CC(NC(=O)Cc1cccs1)(C(N)=O)c1cccc(Cl)c1` (stereo not drawn) is 60%. Consider `Cc1cc(C[S+]([O-])Cc2ccccc2C)no1` (stereo not drawn), for which the INHIBITION worked out at -23.3%. Take `Cc1ncc(C(=O)OCC2CCN(c3ccccc3)C2)s1` (stereo not drawn): the INHIBITION was 58.5%.

For the compound `CN(C)[C@@H]1CN(Cc2ccco2)C[C@@H]2CCCO[C@@H]21`, the INHIBITION is reported as -2.27%.

Take `Cc1ccc(S(=O)(=O)NCCc2nnc[nH]2)c2cccnc12`: the INHIBITION is reported as 33.7%. Regarding `Cc1ccccc1NC1CCN(C(=O)CCc2ccco2)CC1`, the INHIBITION was -26.6%. With `CCOc1cc(C)nc(N2CCN(C(=O)c3cc[nH]n3)CC2)n1`, the INHIBITION amounted to 40%. With `O=C(Cc1cccc(F)c1)N1CCc2ncnc(NC3CC3)c2CC1`, the INHIBITION is listed as 14%. The figure for `Cc1ccc(O[C@@H]2C[C@H]3CN(C(=O)Cc4ccccn4)CCN3C2)cc1` is 84.7%. Take `CCOc1cc(CNc2nnn(C)n2)ccc1OCc1ccc(Cl)cc1`: the INHIBITION is given as 63.1%. As for `Cc1[nH]ncc1CCCNC(=O)N1CCOC(C)C1` (stereo not drawn), the figure is -1.95%. Regarding `c1nc(C2CCCCO2)ncc1CN1CCOCC1` (stereo not drawn), the INHIBITION is listed as 0.696%. As to `CCn1nc(C)c(CNC(=O)c2cn(CCC3CCCCN3)nn2)c1C` (stereo not drawn), the INHIBITION stood at -25%. Turning to `O=C(c1ccc(-c2ccccc2)[nH]c1=O)N1CCN(C2CC2)CC1`, the INHIBITION is recorded as 32.8%. Take `CC(C)c1ccc(C(O)CN2CCN(Cc3nccn3C)CC2)cc1` (stereo not drawn): the INHIBITION is -65.3%. `Cc1cccnc1NC(=O)c1ccc(F)c(S(=O)(=O)N2CCC2)c1`: the INHIBITION is listed as 13.3%. Consider `Cc1n[nH]c(SCCNC2CCN(c3nc4ccccc4s3)CC2)n1`, for which the INHIBITION was found to be 50.2%. As for `Fc1cnc(N2CC[C@@H]3O[C@@H](COCc4cccnc4)CC[C@@H]32)nc1`, the figure is 31.4%.
